# Assay results: the supplement of paper PMC12067093, “Discovery and optimisation of a covalent ligand for TRIM25 and its application to targeted protein ubiquitination” (Chemical Science, 2025)
# Targets with the largest changes are over-represented here; the source holds about 21,000 in all.
# Compound: Cc1cc(ccc1-c1ccccc1)C(=O)N1CCCN(CC1)C(=O)CCl [compound 10]
# Assay: probe-labelled cysteine peptide fold change vs DMSO (competition) (log2 fold change); higher = less target engagement (more negative = stronger competition)
# Conditions: THP-1, incubation time: 4 h
# 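Also: competitive profiling in live THP-1 cells: cysteine peptides tagged with an iodoacetamide desthiobiotin (IA-DTB) probe, intensity after compound treatment relative to DMSO-treated cells.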
# Sequence of UniProt P46100 (P46100 whole entry, looked up): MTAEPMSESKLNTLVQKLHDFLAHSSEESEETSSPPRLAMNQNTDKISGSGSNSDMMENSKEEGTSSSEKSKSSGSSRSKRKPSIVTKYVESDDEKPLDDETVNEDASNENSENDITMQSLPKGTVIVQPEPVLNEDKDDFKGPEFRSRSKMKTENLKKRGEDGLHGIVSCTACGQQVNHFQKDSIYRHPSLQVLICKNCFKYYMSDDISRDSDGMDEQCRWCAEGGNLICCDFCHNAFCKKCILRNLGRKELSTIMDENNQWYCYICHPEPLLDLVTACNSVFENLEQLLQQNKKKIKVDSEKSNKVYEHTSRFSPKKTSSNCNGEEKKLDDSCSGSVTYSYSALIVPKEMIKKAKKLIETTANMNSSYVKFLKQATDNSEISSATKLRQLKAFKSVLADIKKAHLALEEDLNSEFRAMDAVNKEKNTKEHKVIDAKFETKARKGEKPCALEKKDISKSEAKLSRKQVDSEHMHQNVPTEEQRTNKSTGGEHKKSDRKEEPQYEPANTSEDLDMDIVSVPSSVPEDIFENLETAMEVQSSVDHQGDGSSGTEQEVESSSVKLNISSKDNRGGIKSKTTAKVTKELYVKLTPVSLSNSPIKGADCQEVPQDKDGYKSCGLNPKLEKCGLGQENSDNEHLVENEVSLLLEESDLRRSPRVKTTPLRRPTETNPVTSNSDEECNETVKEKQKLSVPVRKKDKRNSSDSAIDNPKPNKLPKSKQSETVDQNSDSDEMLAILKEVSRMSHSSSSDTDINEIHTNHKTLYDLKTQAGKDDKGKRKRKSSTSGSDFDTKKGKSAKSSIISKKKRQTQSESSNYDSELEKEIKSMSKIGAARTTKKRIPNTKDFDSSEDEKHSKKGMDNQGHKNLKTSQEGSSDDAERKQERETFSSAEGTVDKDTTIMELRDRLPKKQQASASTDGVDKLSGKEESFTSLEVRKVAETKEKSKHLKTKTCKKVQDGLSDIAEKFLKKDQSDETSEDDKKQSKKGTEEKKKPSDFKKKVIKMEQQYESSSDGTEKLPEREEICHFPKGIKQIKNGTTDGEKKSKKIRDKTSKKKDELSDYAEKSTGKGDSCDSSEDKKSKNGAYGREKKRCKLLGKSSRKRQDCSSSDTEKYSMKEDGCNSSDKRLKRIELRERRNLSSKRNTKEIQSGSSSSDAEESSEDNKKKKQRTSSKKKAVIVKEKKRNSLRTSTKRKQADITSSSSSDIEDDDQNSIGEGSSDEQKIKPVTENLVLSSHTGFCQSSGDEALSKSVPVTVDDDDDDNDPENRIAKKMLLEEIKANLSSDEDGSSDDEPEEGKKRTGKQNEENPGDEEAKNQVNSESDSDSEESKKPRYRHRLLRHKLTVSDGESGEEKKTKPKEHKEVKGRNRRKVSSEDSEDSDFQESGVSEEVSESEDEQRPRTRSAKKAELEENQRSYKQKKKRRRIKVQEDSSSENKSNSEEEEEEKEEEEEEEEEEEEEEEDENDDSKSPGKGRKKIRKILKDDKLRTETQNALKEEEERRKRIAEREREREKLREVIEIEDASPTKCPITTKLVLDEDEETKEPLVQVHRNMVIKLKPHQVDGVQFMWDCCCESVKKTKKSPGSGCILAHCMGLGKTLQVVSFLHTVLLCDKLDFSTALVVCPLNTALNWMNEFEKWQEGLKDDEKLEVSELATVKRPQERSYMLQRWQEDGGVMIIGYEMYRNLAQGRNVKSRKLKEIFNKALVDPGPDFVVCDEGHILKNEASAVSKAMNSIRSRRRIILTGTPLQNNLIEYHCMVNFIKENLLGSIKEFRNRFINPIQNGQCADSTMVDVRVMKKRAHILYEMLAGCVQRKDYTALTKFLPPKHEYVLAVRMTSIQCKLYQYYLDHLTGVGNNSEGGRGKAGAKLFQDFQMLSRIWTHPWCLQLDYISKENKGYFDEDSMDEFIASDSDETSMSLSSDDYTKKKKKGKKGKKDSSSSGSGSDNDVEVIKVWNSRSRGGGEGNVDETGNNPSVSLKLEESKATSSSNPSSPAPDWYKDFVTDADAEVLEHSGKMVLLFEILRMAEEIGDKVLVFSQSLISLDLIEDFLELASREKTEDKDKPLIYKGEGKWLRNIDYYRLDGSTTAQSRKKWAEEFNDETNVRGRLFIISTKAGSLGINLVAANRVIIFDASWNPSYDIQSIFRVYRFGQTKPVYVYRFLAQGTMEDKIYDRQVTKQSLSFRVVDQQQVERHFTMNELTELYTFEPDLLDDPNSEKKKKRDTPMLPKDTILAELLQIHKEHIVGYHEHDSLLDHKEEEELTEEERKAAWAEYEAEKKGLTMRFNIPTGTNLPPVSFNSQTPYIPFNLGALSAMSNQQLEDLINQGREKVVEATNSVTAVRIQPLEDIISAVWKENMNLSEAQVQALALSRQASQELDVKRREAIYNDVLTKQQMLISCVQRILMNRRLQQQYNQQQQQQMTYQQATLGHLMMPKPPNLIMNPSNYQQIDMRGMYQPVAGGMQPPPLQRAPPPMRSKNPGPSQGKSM
# Sequence of UniProt Q92619 (Q92619 whole entry, looked up): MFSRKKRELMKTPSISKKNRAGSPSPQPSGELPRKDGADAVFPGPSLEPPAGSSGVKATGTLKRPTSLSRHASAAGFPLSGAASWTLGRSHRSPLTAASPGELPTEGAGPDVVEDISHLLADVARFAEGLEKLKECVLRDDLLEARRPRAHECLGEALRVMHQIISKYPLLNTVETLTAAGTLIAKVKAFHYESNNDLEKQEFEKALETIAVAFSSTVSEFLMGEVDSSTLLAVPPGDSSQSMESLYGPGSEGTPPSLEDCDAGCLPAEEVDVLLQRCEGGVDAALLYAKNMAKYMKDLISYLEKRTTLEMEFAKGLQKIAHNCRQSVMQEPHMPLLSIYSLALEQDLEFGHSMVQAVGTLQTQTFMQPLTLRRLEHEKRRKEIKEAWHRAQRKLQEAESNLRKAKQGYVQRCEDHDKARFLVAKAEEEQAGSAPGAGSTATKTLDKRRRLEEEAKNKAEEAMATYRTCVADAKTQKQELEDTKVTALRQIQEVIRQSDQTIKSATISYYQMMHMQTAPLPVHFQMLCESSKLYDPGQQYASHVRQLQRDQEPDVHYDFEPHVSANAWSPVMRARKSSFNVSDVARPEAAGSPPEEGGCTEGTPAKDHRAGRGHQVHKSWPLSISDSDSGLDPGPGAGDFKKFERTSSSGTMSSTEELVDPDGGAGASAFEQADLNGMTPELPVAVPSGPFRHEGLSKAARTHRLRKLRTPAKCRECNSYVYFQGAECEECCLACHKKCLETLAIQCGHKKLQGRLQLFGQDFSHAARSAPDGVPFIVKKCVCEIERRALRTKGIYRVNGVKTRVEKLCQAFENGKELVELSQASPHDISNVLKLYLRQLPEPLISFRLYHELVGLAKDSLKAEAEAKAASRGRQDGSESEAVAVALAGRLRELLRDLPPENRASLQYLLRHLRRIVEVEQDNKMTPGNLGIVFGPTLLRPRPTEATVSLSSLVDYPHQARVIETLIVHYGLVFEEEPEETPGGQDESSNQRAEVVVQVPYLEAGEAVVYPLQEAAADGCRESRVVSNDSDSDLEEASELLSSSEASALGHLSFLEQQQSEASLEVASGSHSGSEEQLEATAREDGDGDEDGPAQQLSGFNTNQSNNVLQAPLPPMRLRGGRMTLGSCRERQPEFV
# Sequence of UniProt Q9P2R3 (Q9P2R3 whole entry, looked up): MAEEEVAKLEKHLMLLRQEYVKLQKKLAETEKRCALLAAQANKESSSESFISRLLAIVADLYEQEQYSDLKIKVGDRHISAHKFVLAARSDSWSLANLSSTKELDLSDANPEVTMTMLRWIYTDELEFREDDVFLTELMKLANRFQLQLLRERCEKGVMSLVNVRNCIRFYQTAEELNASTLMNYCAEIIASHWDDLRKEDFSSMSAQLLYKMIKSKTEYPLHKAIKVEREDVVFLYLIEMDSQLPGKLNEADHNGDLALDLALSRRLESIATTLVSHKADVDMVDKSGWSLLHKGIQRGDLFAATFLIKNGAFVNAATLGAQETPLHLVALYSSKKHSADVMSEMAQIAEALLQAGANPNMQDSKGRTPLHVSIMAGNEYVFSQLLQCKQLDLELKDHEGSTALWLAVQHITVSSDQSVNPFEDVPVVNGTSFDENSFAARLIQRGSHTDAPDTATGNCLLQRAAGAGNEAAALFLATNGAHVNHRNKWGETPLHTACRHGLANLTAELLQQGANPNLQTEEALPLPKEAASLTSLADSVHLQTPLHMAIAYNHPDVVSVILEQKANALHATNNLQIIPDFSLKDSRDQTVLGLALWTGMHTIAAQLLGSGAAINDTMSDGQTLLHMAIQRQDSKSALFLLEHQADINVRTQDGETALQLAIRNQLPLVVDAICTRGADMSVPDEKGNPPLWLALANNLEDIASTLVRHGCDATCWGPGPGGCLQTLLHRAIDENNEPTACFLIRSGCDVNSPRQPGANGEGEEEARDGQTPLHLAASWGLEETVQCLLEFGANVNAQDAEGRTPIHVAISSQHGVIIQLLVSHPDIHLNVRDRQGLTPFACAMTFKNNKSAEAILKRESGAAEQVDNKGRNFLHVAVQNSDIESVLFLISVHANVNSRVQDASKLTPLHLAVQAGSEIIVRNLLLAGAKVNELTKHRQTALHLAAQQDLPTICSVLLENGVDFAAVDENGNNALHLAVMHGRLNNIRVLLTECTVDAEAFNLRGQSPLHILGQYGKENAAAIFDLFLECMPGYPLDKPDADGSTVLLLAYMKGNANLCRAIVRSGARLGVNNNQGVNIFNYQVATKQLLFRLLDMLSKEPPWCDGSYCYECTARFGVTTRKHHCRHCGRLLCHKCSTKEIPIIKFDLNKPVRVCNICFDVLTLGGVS
# Sequence of UniProt O43488 (O43488 whole entry, looked up): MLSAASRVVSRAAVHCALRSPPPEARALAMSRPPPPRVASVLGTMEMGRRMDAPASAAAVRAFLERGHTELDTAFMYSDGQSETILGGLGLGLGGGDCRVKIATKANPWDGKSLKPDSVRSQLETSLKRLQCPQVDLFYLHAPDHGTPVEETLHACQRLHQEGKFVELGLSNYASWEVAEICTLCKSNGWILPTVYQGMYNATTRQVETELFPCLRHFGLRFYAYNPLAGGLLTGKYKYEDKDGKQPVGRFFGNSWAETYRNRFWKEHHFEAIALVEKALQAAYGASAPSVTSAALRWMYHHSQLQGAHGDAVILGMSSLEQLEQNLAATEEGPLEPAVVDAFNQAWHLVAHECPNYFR
Target,probe-labelled cysteine peptide fold change (10 µM),probe-labelled cysteine peptide fold change (50 µM)
ASPSCR1_Q9BZE9_224+225_GDLSRPEDADTSGPCCEHTQEK (UniProt Q9BZE9),-0.786,-1.37
ALKBH5_Q6P6C2_100_LFSQDECAK (UniProt Q6P6C2),-0.000108,0.012
ARNT_P27540_269_CGSSSVDPVSVNR (UniProt P27540),-0.375,-0.756
ALG13_Q9NP73_86_ADLVISHAGAGSCLETLEK (UniProt Q9NP73),-0.211,-0.753
ANKRD50_Q9ULJ7_113_QALAFHFCK (UniProt Q9ULJ7),1.31,1.7
ATP6V1A_P38606_138_WDFTPCK (UniProt P38606),-1.09,-3.27
ARHGAP45_Q92619_809_LCQAFENGK (UniProt Q92619),0.077,0.0355
ADK_P55263_160_SLIANLAAANCYKK (UniProt P55263),-0.309,-1.01
AKR1B1_P15121_299+304_VCALLSCTSHK (UniProt P15121),-0.497,-2.06
AGL_P35573_767_EVPQMCIPGKIEEVVLEAR (UniProt P35573),-0.292,-0.537
ATP13A1_Q9HD20_410_ATTGLKPVDSGCVAYVLR (UniProt Q9HD20),0.133,0.0894
ATL2_Q8NHH9_293_HIHNCFSNLGCFLLPHPGLK (UniProt Q8NHH9),-0.0463,-0.137
ANLN_Q9NQW6_1037_INLANCTSR (UniProt Q9NQW6),-0.121,-0.171
AKAP8_O43823_395_IQFACSVCK (UniProt O43823),0.0747,-0.348
ATRX_P46100_1531_CPITTK (UniProt P46100),-0.402,-1.05
ARMC6_Q6NXE6_121_FCDQCK (UniProt Q6NXE6),-0.142,-0.663
AIG1_Q9NVV5_6_MALVPCQVLR (UniProt Q9NVV5),-0.836,-1.35
ALDH1L1_O75891_537_YFAGWCDK (UniProt O75891),-0.0268,-0.223
ANAPC1_Q9H1A4_1074_LLQLCQR (UniProt Q9H1A4),-0.0436,0.000425
ATM_Q13315_2323_KLDASCAANNPSLK (UniProt Q13315),-0.12,-0.242

Target,probe-labelled cysteine peptide fold change (10 µM),probe-labelled cysteine peptide fold change (50 µM)
AKR7A2_O43488_132+156_RLQCPQVDLFYLHAPDHGTPVEETLHACQR (UniProt O43488),-0.245,-0.374
ARHGEF6_Q15052_530_IVVHCNNNQDFQEWLEQLNR (UniProt Q15052),0.0109,0.158
ANKFY1_Q9P2R3_742_AIDENNEPTACFLIR (UniProt Q9P2R3),-0.0754,-0.213
AKR1B1_P15121_304_VCALLSCTSHK (UniProt P15121),-0.547,-2.08
ARHGEF7_Q14155_490_TLGNVTYMSQVLIQCAGSEEK (UniProt Q14155),-0.204,-1.18
ATP2B1_P20020_463+473_HLDACETMGNATAICSDK (UniProt P20020),-0.241,0.05
ALAD_P13716_75_CVLIFGVPSR (UniProt P13716),0.166,0.185
ADNP2_Q6IQ32_220_CNANASSQDALMYHILTSDIHR (UniProt Q6IQ32),0.0714,0.0124
AFTPH_Q6ULP2_659_IFEACFPSILVPDAEEEVTSLK (UniProt Q6ULP2),0.0219,-0.0706
ATP6V1B2_P21281_425_DHADVSNQLYACYAIGK (UniProt P21281),0.162,0.207
ACTR3B_Q9P1U1_408_DYEEYGPSICR (UniProt Q9P1U1),0.154,0.0944
ADAM10_O14672_222_NTCQLYIQTDHLFFK (UniProt O14672),0.033,0.208
ARPC1B_O15143_227_VAWVSHDSTVCLADADKK (UniProt O15143),0.103,-0.0807
APOOL_Q6UXV4_74_TATGCYIGWCK (UniProt Q6UXV4),-0.823,-1.75
ADAM10_O14672_530_DDSDCAR (UniProt O14672),0.552,1.2
AGL_P35573_486_ELICWGDSVK (UniProt P35573),0.0938,0.033
AKR1B1_P15121_299_VCALLSCTSHK (UniProt P15121),-0.208,-2.38
ATIC_P31939_575_VVIEACDELGIILAHTNLR (UniProt P31939),0.103,0.126
ANAPC1_Q9H1A4_1630_LLVPVDVDTNTPCYALLEVTYK (UniProt Q9H1A4),-0.151,0.155
